Experimental data published in the supplement of paper PMC9694430.
Values joined by “and” are separate entries in the source; they are usually repeats but may differ in a detail not shown here. Identical values can stand only once. Counter-ions that a name gives are not always drawn.

Tested on: LOC_OS05G43570-cb004
Test: thermal shift delta Tm vs DMSO control; higher = stronger stabilization (binding)
Settings: 12.5 µM; protein concentration 2 µM
Procedure, shortened: (§1)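 Thermal shift values come from differential scanning fluorimetry on purified rice kinase domains made in E. coli, with melting temperatures obtained from Boltzmann fits. Samples of 19.5 μl held 2 μM kinase, 100 mM potassium phosphate pH 7.5, 150 mM NaCl, 10% glycerol, 5 × SYPRO Orange and compound in DMSO, and were heated from 25°C to 95°C at 0.05°C/s. Each shift is a triplicate mean relative to the DMSO-only protein sample.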
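Further: purified Escherichia coli-expressed rice kinase domain construct.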

| Structure (SMILES) | thermal shift delta Tm |
| --- | --- |
| c1cncc(CN2CCC(n3ncc4c(N5CCOCC5)nc(-c5ccc6[nH]ccc6c5)nc43)CC2)c1 | -0.19 °C |
| CCCS(=O)(=O)Nc1ccc(F)c(C(=O)c2c[nH]c3ncc(Cl)cc23)c1F | 0.29 °C |
| COC(=O)N[C@@H](C)CNc1nccc(-c2cn(C(C)C)nc2-c2cc(Cl)cc(NS(C)(=O)=O)c2F)n1 [Encorafenib (LGX818)] | 0.22 °C |
| O=C1c2c(O)cc(O)cc2OC(c2ccc(O)c(O)c2)C1O (stereo unspecified) [Taxifolin (Dihydroquercetin)] | -0.08 °C |
| CCCCCCCCCCCCc1ccc(S(=O)(=O)Nc2nncs2)cc1 | 0.64 °C |
| COc1cc2c(c(OC)c1OC)-c1c(cc3c(c1OC)OCO3)CC(C)C(C)C2 (stereo unspecified) [Schisandrin B (Sch B)] | 0.14 °C |
| CS(=O)(=O)c1ccc(-c2cnc(N)c(C(=O)Nc3ccccc3)n2)cc1 | 0.1 °C |
| CC1Oc2cc(cnc2N)-c2c(nn(C)c2C#N)CN(C)C(=O)c2ccc(F)cc21 (stereo unspecified) | 0.83 °C |
| Cc1ccc2nc(NCCN)c3ncc(C)n3c2c1 | 0.49 °C |
| C[C@@H](N)c1ccc(C(=O)Nc2ccnc3[nH]ccc23)cc1 | 0.84 °C |
| CCn1c(N)c(C(=O)NC)c(=O)c2ccc(C#CC(C)(O)COC)nc21 (stereo unspecified) | 0.13 °C |
| COC(=O)[C@]12CCC(C)(C)C[C@H]1[C@H]1C(=O)C=C3[C@@]4(C)C=C(C#N)C(=O)C(C)(C)[C@@H]4CC[C@@]3(C)[C@]1(C)CC2 [Bardoxolone Methyl] | -2.54 °C |
| COc1cc(Nc2ncc(F)c(Nc3ccc4c(n3)N(COP(=O)(O)O)C(=O)C(C)(C)O4)n2)cc(OC)c1OC [R788 (Fostamatinib) Disodium] | 0.56 °C |
| CC#CC(=O)Nc1ccc2ncnc(Nc3cccc(Br)c3)c2c1 | 0.95 °C |
| Cc1c(C(=O)N2CCOc3ccc(-c4ccc(N)nc4)cc3C2)ccc(S(C)(=O)=O)c1F | 0.13 °C |
| COc1ccc(-c2ccc3c(N4CCOCC4)nc(N4C[C@@H](C)O[C@@H](C)C4)nc3n2)cc1CO | 0.2 °C |
| O=C(Nc1cnn2ccc(N3CCC[C@@H]3c3cc(F)ccc3F)nc12)N1CC[C@H](O)C1 [Larotrectinib (LOXO-101) sulfate] | 0.03 °C |
| O=C(NCCCNc1nc(Nc2cccc(NC(=O)N3CCCC3)c2)ncc1I)c1cccs1 | 1.24 °C |
| Nc1cccc(-c2cc3c(Oc4cccc(O)c4)ncnc3[nH]2)c1 | 0.77 °C |

| Structure (SMILES) | thermal shift delta Tm |
| --- | --- |
| CC(C)(C)NC(=O)c1cncn1C1CCN(c2ccc(-c3nnc(C(F)(F)F)o3)cn2)CC1 | -0.06 °C |
| Nc1nc2cc(-c3ccc4ncc(C(=O)N5CCOCC5)n4c3)ccc2o1 [Serabelisib (INK-1117,MLN-1117,TAK-117)] | 0.35 °C |
| COCCOc1ccc2c(c1)ncn2-c1ccc2cccc(N3CCC(N)CC3)c2n1 | 0.49 °C |
| CC(C)CCN1c2nc(Nc3cc(F)c(O)c(F)c3)ncc2N(C)C(=O)C1C (stereo unspecified) | 0.53 °C |
| O=c1cc(-c2cccc3c2Sc2ccccc2S3)oc(N2CCOCC2)c1 | 0.13 °C |
| N=C(N)NC(=N)NCCc1ccccc1 [Phenformin HCl] | 0.27 °C |
| CC(C)=CC[C@@H](O)C1=CC(=O)c2c(O)ccc(O)c2C1=O [Shikonin] | 0.09 °C |
| CCN(CC)CCNC(=O)c1c(C)[nH]c(/C=C2\C(=O)Nc3ccc(F)cc32)c1C [Sunitinib] | 0.55 °C |
| Nc1ncnc2c1c(-c1cnc3[nH]ccc3c1)nn2C1CCCC1 | 1.19 °C |
| CC(=O)Nc1cccc(-n2c(=O)n(C3CC3)c(=O)c3c(Nc4ccc(I)cc4F)n(C)c(=O)c(C)c32)c1 | 0.15 °C |
| O=C(NC[C@H](O)CO)c1ccncc1Nc1ccc(I)cc1F | 0.08 °C |
| COc1cc2ncnc(Oc3ccc(CC(=O)Nc4cnn(C(C)C)c4)cc3)c2cc1OC | -0.02 °C |
| Nc1cccc(S(=O)(=O)N2CCCN(S(=O)(=O)c3ccc4c(c3)OCCO4)CC2)c1 | 0.1 °C |
| CCN1CCN(Cc2ccc(C(=O)Nc3ccc(C)c(Oc4ccc5c(c4)CC(=O)N5)c3)cc2C(F)(F)F)CC1 | 0.42 °C |
| C=CC(=O)Nc1ccc2ncnc(Nc3ccc(OCc4cccc(F)c4)c(Cl)c3)c2c1 | 2.77 °C |
| Nc1ccc(-c2ccc3ncc4ccc(=O)n(-c5cccc(C(F)(F)F)c5)c4c3c2)cn1 [Torin 2] | 0.35 °C |
| C[C@@H]1CCN(C(=O)CC#N)C[C@@H]1N(C)c1ncnc2[nH]ccc12 | 0.33 °C and 0.16 °C |
| CN1CCCN(C(=O)c2cccc(-c3ccc(/C=C4/C(=O)Nc5ccc(Cl)cc54)o3)c2)CC1 | 0.58 °C |
| C[C@@H](Oc1cc(-c2cnn(C3CCNCC3)c2)cnc1N)c1c(Cl)ccc(F)c1Cl | 0.21 °C |

Tested on: LOC_OS06G16330-cb003
Sequence (as listed by the source): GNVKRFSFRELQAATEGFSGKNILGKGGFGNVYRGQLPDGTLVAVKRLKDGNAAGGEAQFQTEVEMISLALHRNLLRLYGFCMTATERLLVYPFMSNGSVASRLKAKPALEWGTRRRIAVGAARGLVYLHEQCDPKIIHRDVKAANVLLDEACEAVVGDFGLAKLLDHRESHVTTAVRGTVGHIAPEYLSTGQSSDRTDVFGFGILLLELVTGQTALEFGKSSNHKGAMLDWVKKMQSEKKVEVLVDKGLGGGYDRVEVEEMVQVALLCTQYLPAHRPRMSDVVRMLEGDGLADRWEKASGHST
Test: as above
Settings: 12.5 µM; protein concentration 2 µM
Procedure, shortened: as §1

| Structure (SMILES) | thermal shift delta Tm |
| --- | --- |
| c1cncc(CN2CCC(n3ncc4c(N5CCOCC5)nc(-c5ccc6[nH]ccc6c5)nc43)CC2)c1 | -0.3 °C |
| CCCS(=O)(=O)Nc1ccc(F)c(C(=O)c2c[nH]c3ncc(Cl)cc23)c1F | 1.64 °C |
| COC(=O)N[C@@H](C)CNc1nccc(-c2cn(C(C)C)nc2-c2cc(Cl)cc(NS(C)(=O)=O)c2F)n1 [Encorafenib (LGX818)] | 1.92 °C |
| O=C1c2c(O)cc(O)cc2OC(c2ccc(O)c(O)c2)C1O (stereo unspecified) [Taxifolin (Dihydroquercetin)] | -0.04 °C |
| CCCCCCCCCCCCc1ccc(S(=O)(=O)Nc2nncs2)cc1 | 0.11 °C |
| COc1cc2c(c(OC)c1OC)-c1c(cc3c(c1OC)OCO3)CC(C)C(C)C2 (stereo unspecified) [Schisandrin B (Sch B)] | -0.39 °C |
| CS(=O)(=O)c1ccc(-c2cnc(N)c(C(=O)Nc3ccccc3)n2)cc1 | 2.51 °C |
| CC1Oc2cc(cnc2N)-c2c(nn(C)c2C#N)CN(C)C(=O)c2ccc(F)cc21 (stereo unspecified) | 10.9 °C |
| Cc1ccc2nc(NCCN)c3ncc(C)n3c2c1 | 0.49 °C |
| C[C@@H](N)c1ccc(C(=O)Nc2ccnc3[nH]ccc23)cc1 | 2.93 °C |
| CCn1c(N)c(C(=O)NC)c(=O)c2ccc(C#CC(C)(O)COC)nc21 (stereo unspecified) | 0.51 °C |
| COC(=O)[C@]12CCC(C)(C)C[C@H]1[C@H]1C(=O)C=C3[C@@]4(C)C=C(C#N)C(=O)C(C)(C)[C@@H]4CC[C@@]3(C)[C@]1(C)CC2 [Bardoxolone Methyl] | -3.91 °C |
| COc1cc(Nc2ncc(F)c(Nc3ccc4c(n3)N(COP(=O)(O)O)C(=O)C(C)(C)O4)n2)cc(OC)c1OC [R788 (Fostamatinib) Disodium] | 6.28 °C |
| CC#CC(=O)Nc1ccc2ncnc(Nc3cccc(Br)c3)c2c1 | 3.13 °C |
| Cc1c(C(=O)N2CCOc3ccc(-c4ccc(N)nc4)cc3C2)ccc(S(C)(=O)=O)c1F | 1.82 °C |
| COc1ccc(-c2ccc3c(N4CCOCC4)nc(N4C[C@@H](C)O[C@@H](C)C4)nc3n2)cc1CO | -0.25 °C |
| O=C(Nc1cnn2ccc(N3CCC[C@@H]3c3cc(F)ccc3F)nc12)N1CC[C@H](O)C1 [Larotrectinib (LOXO-101) sulfate] | 2.16 °C |
| O=C(NCCCNc1nc(Nc2cccc(NC(=O)N3CCCC3)c2)ncc1I)c1cccs1 | 9.95 °C |
| Nc1cccc(-c2cc3c(Oc4cccc(O)c4)ncnc3[nH]2)c1 | 4.75 °C |

| Structure (SMILES) | thermal shift delta Tm |
| --- | --- |
| CC(C)(C)NC(=O)c1cncn1C1CCN(c2ccc(-c3nnc(C(F)(F)F)o3)cn2)CC1 | -0.23 °C |
| Nc1nc2cc(-c3ccc4ncc(C(=O)N5CCOCC5)n4c3)ccc2o1 [Serabelisib (INK-1117,MLN-1117,TAK-117)] | 0.24 °C |
| COCCOc1ccc2c(c1)ncn2-c1ccc2cccc(N3CCC(N)CC3)c2n1 | 7.19 °C |
| CC(C)CCN1c2nc(Nc3cc(F)c(O)c(F)c3)ncc2N(C)C(=O)C1C (stereo unspecified) | 3.47 °C |
| O=c1cc(-c2cccc3c2Sc2ccccc2S3)oc(N2CCOCC2)c1 | -0.34 °C |
| N=C(N)NC(=N)NCCc1ccccc1 [Phenformin HCl] | -0.35 °C |
| CC(C)=CC[C@@H](O)C1=CC(=O)c2c(O)ccc(O)c2C1=O [Shikonin] | -1.68 °C |
| CCN(CC)CCNC(=O)c1c(C)[nH]c(/C=C2\C(=O)Nc3ccc(F)cc32)c1C [Sunitinib] | 8.31 °C |
| Nc1ncnc2c1c(-c1cnc3[nH]ccc3c1)nn2C1CCCC1 | 3.18 °C |
| CC(=O)Nc1cccc(-n2c(=O)n(C3CC3)c(=O)c3c(Nc4ccc(I)cc4F)n(C)c(=O)c(C)c32)c1 | -0.52 °C |
| O=C(NC[C@H](O)CO)c1ccncc1Nc1ccc(I)cc1F | -0.12 °C |
| COc1cc2ncnc(Oc3ccc(CC(=O)Nc4cnn(C(C)C)c4)cc3)c2cc1OC | 0.82 °C |
| Nc1cccc(S(=O)(=O)N2CCCN(S(=O)(=O)c3ccc4c(c3)OCCO4)CC2)c1 | -0.91 °C |
| CCN1CCN(Cc2ccc(C(=O)Nc3ccc(C)c(Oc4ccc5c(c4)CC(=O)N5)c3)cc2C(F)(F)F)CC1 | 0.43 °C |
| C=CC(=O)Nc1ccc2ncnc(Nc3ccc(OCc4cccc(F)c4)c(Cl)c3)c2c1 | 1.04 °C |
| Nc1ccc(-c2ccc3ncc4ccc(=O)n(-c5cccc(C(F)(F)F)c5)c4c3c2)cn1 [Torin 2] | 2.11 °C |
| C[C@@H]1CCN(C(=O)CC#N)C[C@@H]1N(C)c1ncnc2[nH]ccc12 | 0.7 °C and 0.62 °C |
| CN1CCCN(C(=O)c2cccc(-c3ccc(/C=C4/C(=O)Nc5ccc(Cl)cc54)o3)c2)CC1 | 1.36 °C |
| C[C@@H](Oc1cc(-c2cnn(C3CCNCC3)c2)cnc1N)c1c(Cl)ccc(F)c1Cl | 10.8 °C |
